Screens deposited in PubChem by several laboratories.
Sampled rows, rich in hits. Any-hit rate of the full collection: about 2.4%.
Rpn11 block = inhibitors of human proteasome Rpn11 | 0.59% of 360,000 active | inhibition, % at 20 µM | human 26S proteasome, Ub4-pepOG fluorescence polarization; 20S core pre-blocked with epoxomicin | AID 588493 | O00487;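 active = inhibition at 20 µM, scaled to each plate's controls, above about 33%, limit read from the data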
Target sequence (O00487 whole entry, looked up): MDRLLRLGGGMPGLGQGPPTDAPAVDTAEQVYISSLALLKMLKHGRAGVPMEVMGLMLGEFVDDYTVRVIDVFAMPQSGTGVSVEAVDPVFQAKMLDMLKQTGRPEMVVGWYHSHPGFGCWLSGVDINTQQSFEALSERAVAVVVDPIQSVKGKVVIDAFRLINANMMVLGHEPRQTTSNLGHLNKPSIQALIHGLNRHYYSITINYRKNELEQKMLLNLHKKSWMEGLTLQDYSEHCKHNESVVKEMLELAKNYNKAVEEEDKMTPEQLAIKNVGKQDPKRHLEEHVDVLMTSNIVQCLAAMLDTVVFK
PP5 primary = inhibitors of human protein phosphatase 5 (PP5) | inhibition, % at 6.7 µM | P53041 | AID 1987 | 0.18% of 320,000 active | purified PP5c, OMFP substrate fluorescence;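 active = inhibition above the campaign's mean inhibition across all tested compounds plus 3 SD, cut at about 9.5% in these data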;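 also: 0% = DMSO only and 100% = 100 µM cantharidin control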
PP1 counter = counter-screen for PP5 inhibitors: inhibitors of human PP1-alpha. purified PP1alpha, OMFP fluorescence. inhibition, % at 6.7 µM. 0.9% of 320,000 active. AID 2235;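 active = inhibition above the mean inhibition of all tested compounds plus 3 SD, computed separately for each screening campaign, cut at about 15% in these data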
NadD block = inhibitors of Staphylococcus aureus NadD; purified NadD enzyme, colorimetric absorbance read-out; inhibition, % at 20 µM; 0.78% of 360,000 active; AID 602399; in the data active = inhibition above about 26%
PREPL inh = human PREPL enzyme inhibition; Q4J6C6; recombinant PREPL, fluorescence polarization activity-based probe; inhibition, % at 5.96 µM; 0.68% of 320,000 active; AID 2751; in the data active = inhibition above about 43%;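 also: 0% = enzyme with DMSO and 100% = wells lacking enzyme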
Rpn11 confirm = confirmation of human proteasome Rpn11 inhibitors; purified human 26S proteasome, Ub4-pepOG fluorescence polarization; proteasome pretreated with epoxomicin; 29% of 1,900 active; inhibition, % at 20 µM; shares compounds with Rpn11 block
MMP-2 inh = blocks human MMP-2, flagging nonselective RPN11 hits; shares compounds with Rpn11 block; recombinant MMP-2, FRET peptide cleavage fluorescence; inhibition, % at 20 µM; 4% of 1,900 active;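 also: human MMP-2 activated beforehand with APMA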
Thrombin FP = thrombin (bovine) inhibition counter-screen; shares compounds with Rpn11 block; bovine thrombin cleavage of Ub4-pepOG, fluorescence polarization; inhibition, % at 20 µM; 13% of 1,900 active;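 active = mean inhibition at least 40% at 20 µM, or signal 3 deviations below plate average, so some actives read negative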;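 also: plate controls were thrombin with DMSO for no effect and buffer wells lacking thrombin for full effect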
* marks the source's active call; other numbers are inactive results; · = no result shown. Rule as the data show it, unless noted: active = inhibition above about 40%; inactive = the rest.

SMILES	Rpn11 block	PP5 primary	PP1 counter	NadD block	PREPL inh	Rpn11 confirm	MMP-2 inh	Thrombin FP
Cc1cc2nc(-c3ccc(SCC(=O)NC(C)C)nc3)[nH]c2cc1C	·	1	-1	·	7	·	·	·
CCC(=O)Nc1c(C#N)c2nc3ccccc3nc2n1-c1ccc(C)cc1	15	·	·	-3	·	·	·	·
O=S1(=O)C=C[C@@H](CO)N1Cc1ccc(Br)cc1	0	·	·	-2	·	·	·	·
CN1/C(=C/C(=O)c2nc(S(C)(=O)=O)ncc2Cl)C(C)(C)c2ccccc21	49*	3	-1	-3	-1	2	-18	11
CCN(CC)c1ccc(/C=C(\C#N)C(N)=O)cc1	57*	·	·	0	·	29	-78	25
COc1ccc(-c2nnc(SCC(=O)NCc3cccs3)n2C(C)C)cc1	39*	1	-2	-8	1	10	-10	-1
CCOC(=O)c1c(NC(=O)C2=C(C)NC(=S)NC2c2ccc(F)cc2F)sc(C)c1C (stereo not drawn)	38*	2	5	19	16	-14	11	-20
O=C(NC1CC1)c1nc2c(nnn2Cc2ccccc2Cl)c(=O)[nH]1	-3	1	-2	2	8	·	·	·
COC(=O)Cc1coc2cc(OC)ccc12	5	2	-4	0	6	·	·	·
COC1C(O)C(O)C(O)C(O)C1O (stereo not drawn)	7	·	·	2	·	·	·	·
CN1/C(=C\C(=O)c2cccnc2)C(C)(C)c2ccccc21	1	3	-1	-4	1	·	·	·
COc1cc2sc3ccc(C#Cc4ccccn4)cc3c(=O)c2cc1OC	56*	3	3	0	2	-15	-38	-3
CCn1nc(NC(=O)c2ccccn2)c2cc3cccc(C)c3nc21	68*	2	-2	1	-1	4	-25	15
O=C1OCc2cccc([N+](=O)[O-])c21	6	-1	-1	-3	4	·	·	·
CC(=O)c1cccc(OCC(O)CNCC2COc3ccccc3O2)c1 (stereo not drawn)	0	1	-3	-8	5	·	·	·
COCCNC(=O)C1Cc2c(-c3cccc(NC(C)=O)c3)ccnc2O1 (stereo not drawn)	-3	·	·	0	·	·	·	·
CC[N+](C)(C)CC/C=C1/c2ccccc2Sc2ccc(Cl)cc21	-4	0	-1	2	0	·	·	·
Cc1cc(C)c2c(N)c3cccc(C)c3nc2n1	67*	0	-2	5	20	54*	-29	8
CCOc1ccc(NC(=O)/C=C/c2ccc(OC)cc2)c([N+](=O)[O-])c1	48*	-3	3	5	7	-16	-26	-20
CN1CCc2nc(NC(=O)c3cccc(S(=O)(=O)N4CCc5ccccc54)c3)sc2C1	75*	0	4	7	11	4	11	-3
COc1ccc(OCCCC(=O)Nc2nc(C)c(C(C)=O)s2)cc1	-3	1	-1	-7	17	·	·	·
N=C1/C(=C/c2coc3ccccc3c2=O)C(=O)N=C2SC(c3ccco3)=NN12	·	-1	3	3	34	·	·	·
CCOc1ccc(C(=O)C2CCN(C(=O)c3ccc([N+](=O)[O-])cc3)CC2)cc1	3	1	1	-6	9	·	·	·
COCCNC(=O)c1c(NC(=O)c2nc(SC)ncc2Cl)sc2c1CCCC2	81*	1	1	-4	24	45*	-48	34
COc1cccc(Cn2c(N)c(C#N)c3nc4ccccc4nc32)c1OC	38*	3	4	11	27	34	-40	9
SMILES	Rpn11 block	PP5 primary	PP1 counter	NadD block	PREPL inh	Rpn11 confirm	MMP-2 inh	Thrombin FP
CCOc1ccc(/C=C2/SC(=S)N(CCC(=O)Nc3ccc(C(=O)O)cc3)C2=O)cc1	79*	3	-1	38*	8	-10	-2	2
COc1ccc(C2CC(c3cccs3)=NN2S(=O)(=O)c2ccc(C)cc2)cc1 (stereo not drawn)	8	2	6	-2	0	·	·	·
CN(CC(=O)Nc1c(Cl)cccc1Cl)C(=O)CCc1nc2sc3c(c2c(=O)[nH]1)CCCC3	26	-1	3	15	30	·	·	·
C=CCOC(=O)c1cc(-c2ccc(/C=C3\C(=O)NC(=O)C(C#N)=C3C)o2)ccc1Cl	58*	·	·	69*	·	37	14	31
COc1ccc(C(=O)COC(=O)c2cccc(-n3cnnn3)c2)c(OC)c1	-6	0	-5	9	11	·	·	·
CCc1ccccc1NC(=O)CN1C(=O)C2CCCN2c2ncc(Cl)cc21 (stereo not drawn)	41*	0	8	12	6	9	-19	5
COc1ccc(C2CC(c3ccccc3C(F)(F)F)=NN2c2ccc(S(N)(=O)=O)cc2)cc1 (stereo not drawn)	16	·	·	12	·	·	·	·
Cc1cccc(Nc2nn3c(=O)c4ccccc4nc3s2)c1	126*	2	6	0	-5	46*	37	-19
Oc1[nH]c2ccccc2c1N=Nc1nc2ccccc2s1	39*	4	1	5	7	14	-16	33
Cn1c(-c2c(N)n(CCc3ccccc3)c3nc4ccccc4nc23)nc2ccccc21	46*	4	2	10	23	38	-2	29
Cc1ccc(/C=C(\C#N)C(=O)Nc2c(C)cccc2C)s1	85*	0	-1	11	-6	96*	-8	80*
Cc1cccn2c(Nc3ccccc3)c(-c3ccccn3)nc12	3	0	12	4	-13	·	·	·
COCCNC(=O)C1(C)CCCN(C(=O)c2cc(F)cc(F)c2)C1 (stereo not drawn)	1	·	·	-2	·	·	·	·
CCc1ccc(/C=C/c2c[nH]c3ccccc23)[n+](CC)c1	50*	0	2	19	18	27	-23	43*
O=C1NC(=Nc2ccccc2)S/C1=C\C=C\c1ccco1	58*	-2	8	29	29	18	52*	31
O=C(CCOc1ccccc1)NCC(c1ccco1)N1CCCCC1 (stereo not drawn)	83*	3	-2	4	-2	-9	-55	-4
O=C(O)CCCCN1C(=O)/C(=C\c2ccc(OCc3ccccc3)c(OCc3ccccc3)c2)SC1=S	43*	2	-2	23	10	43*	2	0
CCOC(=O)c1sc2nc(CN3CCN(c4cccc(C(F)(F)F)c4)CC3)[nH]c(=O)c2c1C	49*	2	-4	1	8	29	-13	5
